Screening data from PubChem.
Rab9 prom act – Rab9 promoter activation; AID 485297; Potency, µM (doses to about 9.22 µM), for the others: top-dose activation, negative = inhibition, hits mostly activators; 320,000 compounds, 2.8% hits; Huh7 Rab9 promoter-luciferase reporter, luminescence, 24 h; also: % of control where 0% means no effect; nearly all actives have a fitted effect of over 60% in size
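Measured in stably transfected Huh7 cells bearing a Rab9 promoter–luciferase construct: 24 h compound treatment at 37 °C, followed by luminescence detection.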
ELG1 genotoxic – genotoxicity induction in ELG1-luciferase HEK293T cells. HEK293T ELG1-luciferase reporter, luminescence, 16 h. Potency, µM (series often up to 46 µM), without a hit: top-dose activity change, positive = activation, most hits filed as activators. 330,000 compounds, 1.3% hits. AID 504466; also: % of control where 0% means no effect; nearly all actives have a fitted effect of over 60% in size
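ELG1-luciferase HEK293T cells, 2,000/well; compound pinned in; 16 hr, 37 °C, 5% CO2; ONE-Glo, 30 min RT; luminescence on CCD imager.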
NPC1 prom act – NPC1 promoter activation | Huh7 NPC1 promoter luciferase reporter, 24 h | Potency, µM (series often up to 9.22 µM), for the others: at the highest dose activation, usual class: activators | 320,000 compounds, 2.4% hits | AID 485313; also: % of control where 0% means no effect; nearly all actives have a fitted effect of over 60% in size
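NPC1 promoter–luciferase Huh7 cells; 24 h compound; luminescence.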
FLuc modulator – counter-screen for miR-21 project: firefly luciferase inhibitors or activators | P08659 | purified FLuc, Km substrates, luminescence inhibition | Potency, µM (top dose mostly 57.5 µM), for the others: at the highest dose activity change, negative = inhibition, actives largely listed as inhibitors | 360,000 compounds, 6.9% hits;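 also: plate controls were vehicle for no effect and reference inhibitor for full effect; nearly all actives have a fitted effect of over 55% in size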
Target sequence (P08659 whole entry, looked up): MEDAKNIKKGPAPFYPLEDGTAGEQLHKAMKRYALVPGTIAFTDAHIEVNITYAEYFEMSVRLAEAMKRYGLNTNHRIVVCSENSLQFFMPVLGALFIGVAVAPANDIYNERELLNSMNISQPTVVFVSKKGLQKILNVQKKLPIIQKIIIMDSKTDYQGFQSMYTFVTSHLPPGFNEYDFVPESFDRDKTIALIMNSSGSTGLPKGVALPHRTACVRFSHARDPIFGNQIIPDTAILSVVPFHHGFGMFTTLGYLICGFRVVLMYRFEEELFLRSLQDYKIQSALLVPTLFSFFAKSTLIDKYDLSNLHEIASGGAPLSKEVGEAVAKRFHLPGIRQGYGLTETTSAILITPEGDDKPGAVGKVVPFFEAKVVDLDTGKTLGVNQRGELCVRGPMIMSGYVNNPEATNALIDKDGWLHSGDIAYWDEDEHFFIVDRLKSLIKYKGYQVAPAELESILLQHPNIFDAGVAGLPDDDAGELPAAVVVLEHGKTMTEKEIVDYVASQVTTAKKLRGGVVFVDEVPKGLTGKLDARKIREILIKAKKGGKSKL
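Purified P. pyralis luciferase, 10 nM final, with Km-level 10 uM D-luciferin and 10 uM ATP in 50 mM Tris acetate pH 7.5, 10 mM Mg acetate, 0.01% Tween-20, 0.05% BSA; 6-point qHTS titration about 60 µM downward; luminescence read.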
SMN2 splice enh – enhancers of SMN2 splice variant expression; HEK293 SMN2-luciferase splicing reporter, luminescence, 30-36 h; Potency, µM (doses to about 46.1 µM), for the others: at the highest dose activity change, positive = activation, actives largely listed as activators; 210,000 compounds, 2.8% hits; AID 1458; also: % of control where 0% means no effect; nearly all actives have a fitted effect of over 55% in size
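HEK293 cells carry an SMN2 […]–luciferase reporter in which exon 7 inclusion puts luciferase in frame. Cells were plated 10-12 h before compound addition, then incubated 30-36 h at 37C. ONE-Glo luminescence was read; sodium butyrate at 4.5 mM final served as control.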
Luc counter – blocks Kinase-Glo luciferase, a counter-screen artifact | Q27757 | Kinase-Glo luciferase, ATP luminescence, 8 min | Potency, µM (highest dose often 38.3 µM), for inactives: at the highest dose activity change, negative = inhibition, most hits filed as inhibitors | 200,000 compounds, 0.28% hits | AID 1379; also: % is scaled to controls: 0 for no effect and ±100 for the full control effect; nearly all actives have a fitted effect of over 60% in size
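Recombinant Kinase-Glo luciferase, 10 uM ATP (linear range), luciferin; imidazole pH 7.2 / KCl / MgCl2 / Tween / BSA buffer; 8 min RT; luminescence.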
Numbers without * were called inactive; [ ] = dose if it differs, or a comment. Most compounds without a hit are left out; they make up all but 7.3% or so of the library. Calls follow the shape of the dose curve; as a rule, active = well fitted curve in the direction sought with a large enough effect; inconclusive = small, poorly fitted or top-dose-only effect, or another doubt; inactive = no such curve, though single readings can be large; an effect the other way counts as inactive or inconclusive. Potency is read from the fitted curve at half-maximal effect.

Screening Cc1cccc(N2CCN(C(=O)C3CCCN(S(=O)(=O)c4cccc5nsnc45)C3)CC2)c1C (centres undefined) returned FLuc modulator 0% and SMN2 splice enh 0%.
Cc1ccc(NC(=O)c2c(C)oc3ncn(CC(C)C)c(=O)c23)nc1 was read as FLuc modulator -8%.
For COc1ccccc1/C=C/C(=O)N1CCOCC1 the results were Rab9 prom act 0%, ELG1 genotoxic 3%, NPC1 prom act 0%, FLuc modulator 3%, SMN2 splice enh -16% and Luc counter -3%.
For O=[N+]([O-])c1cccc(-c2csc(Nc3ccccc3)n2)c1 the results were Rab9 prom act inconclusive, ELG1 genotoxic 3%, NPC1 prom act 4%, FLuc modulator 13µM* and Luc counter 4%.
`COc1ccc(-c2onc(C)c2C)cc1S(=O)(=O)N1c2ccccc2CC1C` (centres undefined) gave FLuc modulator -1%.
Screening Cc1cs/c(=N/C(=S)Nc2ccccc2)n1C returned Rab9 prom act 1.6µM*, ELG1 genotoxic 2.9µM*, NPC1 prom act 1.1µM*, FLuc modulator 4.8µM*, SMN2 splice enh 1.3µM* and Luc counter -10%.
`COc1ccc2[nH]c(C(=O)Nc3ncc(C)cc3Br)cc2c1` gave Rab9 prom act 14%, ELG1 genotoxic 0%, NPC1 prom act 0% and FLuc modulator 19µM*.
For Cc1nc(Nc2ccccc2)c2nc(-c3ccccc3)n(CCCN3CCCCC3C)c2n1 (centres undefined) the results were SMN2 splice enh -12% and Luc counter -1%.
CCc1ccc2c(O)c3c(cc2c1C(=O)OC)C(=O)c1c(O)ccc(O)c1C3=O was read as SMN2 splice enh 4% and Luc counter -15%.
Screening Cc1ccc(-c2nc3ccccc3[nH]2)cc1NC(=O)c1ccco1 returned Rab9 prom act 11%, ELG1 genotoxic 24%, NPC1 prom act 12%, FLuc modulator 15µM* and Luc counter -3%.
O=C(N/N=C/c1ccc2ncccc2c1)c1ccco1 was read as Rab9 prom act 0.32µM*, ELG1 genotoxic 2.6µM*, NPC1 prom act inconclusive, FLuc modulator 1.3µM*, SMN2 splice enh 0.56µM* and Luc counter inconclusive.
CC(=O)C(C)Oc1ccc2c3c(c(=O)oc2c1)CCCCC3 (centres undefined) was read as Rab9 prom act 2.8µM*, ELG1 genotoxic 9.2µM*, NPC1 prom act inconclusive, FLuc modulator 21µM*, SMN2 splice enh inconclusive and Luc counter -5%.
COc1ccc(CNC(=O)c2cnc(N3CCCC3)nc2C)cc1 was read as FLuc modulator -6%.
`CSC1=N/C(=C\c2ccc(F)cc2)C(=O)S1` gave Rab9 prom act 0%, ELG1 genotoxic -5%, NPC1 prom act 2%, FLuc modulator -12%, SMN2 splice enh -7% and Luc counter 0%.
`CCCOc1ccc(Nc2cc(C)nc(C)n2)cc1` gave FLuc modulator 3%.
CC1=NC(=O)C(N=Nc2cccc(C(=O)O)c2)N1c1ccccc1 (centres undefined) was read as Rab9 prom act 1.3µM*, ELG1 genotoxic inconclusive, NPC1 prom act inconclusive, FLuc modulator 0.43µM*, SMN2 splice enh 0.5µM* and Luc counter -4%.
`O=C(CSc1nnc(-c2ccc(F)cc2)o1)N1CCCCC1` gave Rab9 prom act inconclusive, ELG1 genotoxic 21µM*, NPC1 prom act inconclusive and FLuc modulator inconclusive.
Screening Oc1ccc(COC2CCCC2)c2cccnc12 returned Rab9 prom act -17%, NPC1 prom act -29% and FLuc modulator 2%.
Screening Nc1nc(-c2ccccc2)cn1N returned Rab9 prom act 6%, ELG1 genotoxic -1%, NPC1 prom act 8%, FLuc modulator -20%, SMN2 splice enh -2% and Luc counter -5%.
